Assay results reported in the supplement of paper PMC11732987, “Enantioselective OTUD7B fragment discovery through chemoproteomics screening and high-throughput optimisation” (Communications Chemistry, 2025).

Experiments:
Experiment in all cases: log2 ratio of Biotin-Ahx-Ub-VS probe labelling (fragment/DMSO); higher = less target engagement (more negative = stronger competition), active = hit call of the paper (q ≤ 0.05, log2 ratio ≤ -1)
Details in all cases: compound concentration: 200 uM; treatment time: 3 h
USP42 = molecular target: T1, USP42 (UniProt Q9H9J4)
T1 sequence (whole entry): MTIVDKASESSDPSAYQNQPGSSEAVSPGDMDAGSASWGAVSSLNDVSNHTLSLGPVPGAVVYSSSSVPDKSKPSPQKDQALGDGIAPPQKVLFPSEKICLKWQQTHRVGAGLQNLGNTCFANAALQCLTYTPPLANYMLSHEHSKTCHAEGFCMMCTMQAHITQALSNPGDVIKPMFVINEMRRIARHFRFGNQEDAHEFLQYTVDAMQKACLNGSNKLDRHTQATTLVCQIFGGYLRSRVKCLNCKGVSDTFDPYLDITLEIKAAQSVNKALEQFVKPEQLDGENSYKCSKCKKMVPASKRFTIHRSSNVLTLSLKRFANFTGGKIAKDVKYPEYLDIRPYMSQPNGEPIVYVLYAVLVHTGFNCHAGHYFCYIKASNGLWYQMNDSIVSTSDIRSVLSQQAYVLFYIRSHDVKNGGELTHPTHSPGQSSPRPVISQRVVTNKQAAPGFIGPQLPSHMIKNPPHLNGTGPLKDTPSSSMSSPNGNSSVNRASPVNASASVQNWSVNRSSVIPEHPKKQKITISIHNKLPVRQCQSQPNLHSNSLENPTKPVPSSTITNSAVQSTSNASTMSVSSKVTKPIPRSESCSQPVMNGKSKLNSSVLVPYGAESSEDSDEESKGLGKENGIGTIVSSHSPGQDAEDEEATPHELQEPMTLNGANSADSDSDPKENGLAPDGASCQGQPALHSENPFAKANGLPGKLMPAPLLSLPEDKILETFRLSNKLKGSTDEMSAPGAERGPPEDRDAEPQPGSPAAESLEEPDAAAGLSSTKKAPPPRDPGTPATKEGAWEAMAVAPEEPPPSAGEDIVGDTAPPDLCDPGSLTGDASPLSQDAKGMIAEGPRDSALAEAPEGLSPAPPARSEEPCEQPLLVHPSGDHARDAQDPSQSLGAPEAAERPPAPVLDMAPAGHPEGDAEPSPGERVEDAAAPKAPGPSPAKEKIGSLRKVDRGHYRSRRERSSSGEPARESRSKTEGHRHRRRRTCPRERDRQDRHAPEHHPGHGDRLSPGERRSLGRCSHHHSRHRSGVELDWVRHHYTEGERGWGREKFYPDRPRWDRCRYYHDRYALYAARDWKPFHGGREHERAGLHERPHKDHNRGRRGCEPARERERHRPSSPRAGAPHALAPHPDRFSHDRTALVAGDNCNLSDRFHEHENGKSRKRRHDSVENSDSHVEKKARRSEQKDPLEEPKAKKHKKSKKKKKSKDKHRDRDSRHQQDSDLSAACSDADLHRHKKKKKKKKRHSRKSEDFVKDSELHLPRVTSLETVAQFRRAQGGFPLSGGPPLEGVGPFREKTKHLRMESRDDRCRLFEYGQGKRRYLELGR
How it was run: (§1)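 HEK293T lysate (495 µg per sample, in Tris/CHAPS/IGEPAL buffer with protease inhibitors) was exposed in triplicate for 3 h to fragment at 200 µM or to vehicle, then to Biotin-Ahx-Ub-VS at 0.5 µM final for 1 h. Labelled DUBs were enriched on NeutrAvidin, digested with LysC and trypsin, and analysed by diaPASEF LC-MS/MS. Spectronaut label-free quantities were normalised to the global median, and values are average log2 ratios of fragment over vehicle from an unpaired t-test. Only proteins with ≥2 unique peptides were used.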

USP46 = USP46 (UniProt P62068)
Chain of USP46 (P62068 whole entry): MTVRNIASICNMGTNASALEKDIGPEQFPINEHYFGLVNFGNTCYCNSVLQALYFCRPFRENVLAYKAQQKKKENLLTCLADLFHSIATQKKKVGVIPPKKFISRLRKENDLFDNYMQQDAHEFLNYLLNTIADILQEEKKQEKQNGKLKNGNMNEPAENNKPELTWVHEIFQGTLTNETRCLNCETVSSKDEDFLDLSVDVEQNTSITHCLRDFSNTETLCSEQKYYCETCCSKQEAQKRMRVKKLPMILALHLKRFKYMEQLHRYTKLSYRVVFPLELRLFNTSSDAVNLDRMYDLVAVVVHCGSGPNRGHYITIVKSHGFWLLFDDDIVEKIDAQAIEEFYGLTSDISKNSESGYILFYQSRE
How it was run: as §1

USP47 = molecular target: T2, USP47 (UniProt Q96K76)
T2 sequence (whole entry): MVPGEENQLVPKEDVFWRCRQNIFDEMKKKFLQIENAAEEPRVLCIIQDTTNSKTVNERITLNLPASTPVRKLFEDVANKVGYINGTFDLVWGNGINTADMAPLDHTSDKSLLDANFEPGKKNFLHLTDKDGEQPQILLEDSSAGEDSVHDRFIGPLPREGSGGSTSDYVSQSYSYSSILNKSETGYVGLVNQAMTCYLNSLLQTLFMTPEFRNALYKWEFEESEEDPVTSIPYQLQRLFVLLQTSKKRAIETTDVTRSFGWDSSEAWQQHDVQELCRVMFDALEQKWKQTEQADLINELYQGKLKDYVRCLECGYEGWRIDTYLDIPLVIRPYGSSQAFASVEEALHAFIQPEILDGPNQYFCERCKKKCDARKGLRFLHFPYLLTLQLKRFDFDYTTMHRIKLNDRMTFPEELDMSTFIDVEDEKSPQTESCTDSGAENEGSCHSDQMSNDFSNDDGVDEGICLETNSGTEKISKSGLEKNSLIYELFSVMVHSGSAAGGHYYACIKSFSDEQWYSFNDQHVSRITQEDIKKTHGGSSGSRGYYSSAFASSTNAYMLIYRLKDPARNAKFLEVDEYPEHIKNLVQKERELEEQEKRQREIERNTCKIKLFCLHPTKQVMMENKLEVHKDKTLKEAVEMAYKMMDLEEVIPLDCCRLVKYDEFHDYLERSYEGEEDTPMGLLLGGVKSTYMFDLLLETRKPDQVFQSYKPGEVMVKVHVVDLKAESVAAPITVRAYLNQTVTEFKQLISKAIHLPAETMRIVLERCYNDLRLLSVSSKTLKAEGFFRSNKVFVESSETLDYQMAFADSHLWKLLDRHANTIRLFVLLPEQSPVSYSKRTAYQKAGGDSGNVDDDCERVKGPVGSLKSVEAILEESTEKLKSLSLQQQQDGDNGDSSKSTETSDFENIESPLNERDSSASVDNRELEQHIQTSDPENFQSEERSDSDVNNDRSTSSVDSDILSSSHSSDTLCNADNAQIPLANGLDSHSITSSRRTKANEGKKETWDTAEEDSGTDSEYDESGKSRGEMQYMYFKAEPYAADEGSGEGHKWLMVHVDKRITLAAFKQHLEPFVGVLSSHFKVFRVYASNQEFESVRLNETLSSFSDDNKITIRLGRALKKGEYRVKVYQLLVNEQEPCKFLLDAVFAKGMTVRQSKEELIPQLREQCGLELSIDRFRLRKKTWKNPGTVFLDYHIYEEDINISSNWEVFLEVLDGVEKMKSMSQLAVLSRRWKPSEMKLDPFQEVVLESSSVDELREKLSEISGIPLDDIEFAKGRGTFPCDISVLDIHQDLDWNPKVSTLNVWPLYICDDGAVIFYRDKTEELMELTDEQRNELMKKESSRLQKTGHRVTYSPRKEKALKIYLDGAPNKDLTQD
How it was run: as §1

USP48 = molecular target: T3, USP48 (UniProt Q86UV5)
T3 sequence (whole entry): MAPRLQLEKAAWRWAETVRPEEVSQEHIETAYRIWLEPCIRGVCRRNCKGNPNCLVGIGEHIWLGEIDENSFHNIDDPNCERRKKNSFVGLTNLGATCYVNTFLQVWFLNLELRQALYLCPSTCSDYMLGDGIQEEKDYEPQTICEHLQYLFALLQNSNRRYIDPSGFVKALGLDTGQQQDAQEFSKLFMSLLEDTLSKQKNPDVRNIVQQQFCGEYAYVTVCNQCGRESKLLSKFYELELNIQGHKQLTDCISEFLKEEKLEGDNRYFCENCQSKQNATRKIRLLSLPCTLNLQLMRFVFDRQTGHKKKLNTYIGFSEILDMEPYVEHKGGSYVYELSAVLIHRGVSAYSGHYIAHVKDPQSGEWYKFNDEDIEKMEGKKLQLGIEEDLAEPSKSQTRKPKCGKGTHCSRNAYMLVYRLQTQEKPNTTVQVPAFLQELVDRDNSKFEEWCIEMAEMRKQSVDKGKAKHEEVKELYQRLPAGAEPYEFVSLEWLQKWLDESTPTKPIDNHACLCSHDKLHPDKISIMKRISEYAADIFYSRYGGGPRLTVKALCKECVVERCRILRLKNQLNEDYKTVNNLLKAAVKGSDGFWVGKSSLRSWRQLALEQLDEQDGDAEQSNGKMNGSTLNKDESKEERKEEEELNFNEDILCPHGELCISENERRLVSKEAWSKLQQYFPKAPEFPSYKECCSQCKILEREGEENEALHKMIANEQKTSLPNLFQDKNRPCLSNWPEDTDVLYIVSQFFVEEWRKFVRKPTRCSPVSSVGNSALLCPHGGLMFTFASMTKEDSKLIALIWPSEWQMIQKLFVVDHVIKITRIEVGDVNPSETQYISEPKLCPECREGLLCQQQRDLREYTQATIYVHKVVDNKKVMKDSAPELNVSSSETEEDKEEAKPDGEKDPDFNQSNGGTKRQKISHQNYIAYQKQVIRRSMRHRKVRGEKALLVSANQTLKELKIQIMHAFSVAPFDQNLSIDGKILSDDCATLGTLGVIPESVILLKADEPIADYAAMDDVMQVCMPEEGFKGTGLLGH
How it was run: as §1

USP5 = molecular target: T4, USP5 (UniProt P45974)
T4 sequence (whole entry): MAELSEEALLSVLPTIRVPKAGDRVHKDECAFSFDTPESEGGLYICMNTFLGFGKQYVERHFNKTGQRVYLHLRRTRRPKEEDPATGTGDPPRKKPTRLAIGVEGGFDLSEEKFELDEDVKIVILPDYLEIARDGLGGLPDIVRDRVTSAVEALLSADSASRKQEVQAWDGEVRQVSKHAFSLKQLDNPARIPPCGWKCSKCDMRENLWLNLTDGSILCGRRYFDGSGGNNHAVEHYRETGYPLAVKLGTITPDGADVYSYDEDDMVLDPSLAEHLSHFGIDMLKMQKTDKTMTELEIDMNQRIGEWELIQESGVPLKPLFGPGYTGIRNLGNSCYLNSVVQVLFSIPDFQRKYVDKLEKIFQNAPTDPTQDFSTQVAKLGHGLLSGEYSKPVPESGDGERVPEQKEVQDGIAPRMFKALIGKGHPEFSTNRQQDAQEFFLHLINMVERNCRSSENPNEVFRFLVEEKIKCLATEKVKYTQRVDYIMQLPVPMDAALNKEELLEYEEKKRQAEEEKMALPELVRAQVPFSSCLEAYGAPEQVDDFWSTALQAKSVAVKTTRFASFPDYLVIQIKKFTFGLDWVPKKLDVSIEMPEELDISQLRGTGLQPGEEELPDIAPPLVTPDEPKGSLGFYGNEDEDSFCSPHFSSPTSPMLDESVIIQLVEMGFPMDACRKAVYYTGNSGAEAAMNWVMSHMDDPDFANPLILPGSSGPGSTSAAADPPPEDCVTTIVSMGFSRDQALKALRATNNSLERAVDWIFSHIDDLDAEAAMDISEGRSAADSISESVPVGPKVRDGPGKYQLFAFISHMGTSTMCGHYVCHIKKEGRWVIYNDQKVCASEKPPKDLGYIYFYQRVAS
How it was run: as §1

USP54 = USP54 (UniProt Q70EL1)
Chain of USP54 (Q70EL1 whole entry): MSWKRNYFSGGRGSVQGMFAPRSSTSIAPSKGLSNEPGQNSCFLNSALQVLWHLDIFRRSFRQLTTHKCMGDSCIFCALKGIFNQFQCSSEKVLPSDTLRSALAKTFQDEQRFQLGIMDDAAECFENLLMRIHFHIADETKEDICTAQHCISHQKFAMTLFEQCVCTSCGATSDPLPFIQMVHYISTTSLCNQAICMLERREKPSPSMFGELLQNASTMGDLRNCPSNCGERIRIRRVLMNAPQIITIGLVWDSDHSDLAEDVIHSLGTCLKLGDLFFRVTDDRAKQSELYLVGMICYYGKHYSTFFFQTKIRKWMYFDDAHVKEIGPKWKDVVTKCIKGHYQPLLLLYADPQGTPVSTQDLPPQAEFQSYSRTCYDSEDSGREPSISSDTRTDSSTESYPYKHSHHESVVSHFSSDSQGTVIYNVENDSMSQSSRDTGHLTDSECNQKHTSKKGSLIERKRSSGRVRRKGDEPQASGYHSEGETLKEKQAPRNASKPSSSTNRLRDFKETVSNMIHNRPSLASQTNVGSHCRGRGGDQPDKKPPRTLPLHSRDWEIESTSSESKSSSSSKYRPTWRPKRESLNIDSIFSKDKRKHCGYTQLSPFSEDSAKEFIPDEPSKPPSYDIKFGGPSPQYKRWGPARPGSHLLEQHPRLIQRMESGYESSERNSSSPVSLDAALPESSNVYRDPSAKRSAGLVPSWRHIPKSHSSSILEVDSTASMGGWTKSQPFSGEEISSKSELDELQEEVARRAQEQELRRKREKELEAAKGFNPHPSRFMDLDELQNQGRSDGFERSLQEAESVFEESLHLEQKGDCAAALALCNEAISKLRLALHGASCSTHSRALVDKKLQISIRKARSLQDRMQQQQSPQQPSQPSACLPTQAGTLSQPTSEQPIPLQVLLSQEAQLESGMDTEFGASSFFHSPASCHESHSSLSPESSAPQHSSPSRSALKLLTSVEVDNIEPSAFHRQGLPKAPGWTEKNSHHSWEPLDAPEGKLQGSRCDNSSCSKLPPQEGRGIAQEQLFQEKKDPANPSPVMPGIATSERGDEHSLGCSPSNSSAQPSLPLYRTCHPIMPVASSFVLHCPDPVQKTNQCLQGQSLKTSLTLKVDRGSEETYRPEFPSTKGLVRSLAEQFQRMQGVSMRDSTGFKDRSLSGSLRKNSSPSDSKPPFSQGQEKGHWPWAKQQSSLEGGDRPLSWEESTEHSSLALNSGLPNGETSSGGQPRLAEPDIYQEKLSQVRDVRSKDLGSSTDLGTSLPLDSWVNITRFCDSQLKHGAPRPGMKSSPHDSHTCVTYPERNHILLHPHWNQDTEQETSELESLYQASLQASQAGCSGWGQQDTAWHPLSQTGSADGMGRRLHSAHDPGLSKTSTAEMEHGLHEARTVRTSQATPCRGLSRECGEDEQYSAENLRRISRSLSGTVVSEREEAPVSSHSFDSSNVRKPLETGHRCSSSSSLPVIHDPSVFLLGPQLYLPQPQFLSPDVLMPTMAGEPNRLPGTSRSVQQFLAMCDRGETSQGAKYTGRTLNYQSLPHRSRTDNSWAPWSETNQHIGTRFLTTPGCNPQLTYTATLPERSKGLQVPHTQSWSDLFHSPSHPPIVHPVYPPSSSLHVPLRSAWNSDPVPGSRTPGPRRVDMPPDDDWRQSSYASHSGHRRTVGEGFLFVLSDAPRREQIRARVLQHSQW
How it was run: as §1

USP7 = USP7 (UniProt Q93009)
Chain of USP7 (Q93009 whole entry, looked up): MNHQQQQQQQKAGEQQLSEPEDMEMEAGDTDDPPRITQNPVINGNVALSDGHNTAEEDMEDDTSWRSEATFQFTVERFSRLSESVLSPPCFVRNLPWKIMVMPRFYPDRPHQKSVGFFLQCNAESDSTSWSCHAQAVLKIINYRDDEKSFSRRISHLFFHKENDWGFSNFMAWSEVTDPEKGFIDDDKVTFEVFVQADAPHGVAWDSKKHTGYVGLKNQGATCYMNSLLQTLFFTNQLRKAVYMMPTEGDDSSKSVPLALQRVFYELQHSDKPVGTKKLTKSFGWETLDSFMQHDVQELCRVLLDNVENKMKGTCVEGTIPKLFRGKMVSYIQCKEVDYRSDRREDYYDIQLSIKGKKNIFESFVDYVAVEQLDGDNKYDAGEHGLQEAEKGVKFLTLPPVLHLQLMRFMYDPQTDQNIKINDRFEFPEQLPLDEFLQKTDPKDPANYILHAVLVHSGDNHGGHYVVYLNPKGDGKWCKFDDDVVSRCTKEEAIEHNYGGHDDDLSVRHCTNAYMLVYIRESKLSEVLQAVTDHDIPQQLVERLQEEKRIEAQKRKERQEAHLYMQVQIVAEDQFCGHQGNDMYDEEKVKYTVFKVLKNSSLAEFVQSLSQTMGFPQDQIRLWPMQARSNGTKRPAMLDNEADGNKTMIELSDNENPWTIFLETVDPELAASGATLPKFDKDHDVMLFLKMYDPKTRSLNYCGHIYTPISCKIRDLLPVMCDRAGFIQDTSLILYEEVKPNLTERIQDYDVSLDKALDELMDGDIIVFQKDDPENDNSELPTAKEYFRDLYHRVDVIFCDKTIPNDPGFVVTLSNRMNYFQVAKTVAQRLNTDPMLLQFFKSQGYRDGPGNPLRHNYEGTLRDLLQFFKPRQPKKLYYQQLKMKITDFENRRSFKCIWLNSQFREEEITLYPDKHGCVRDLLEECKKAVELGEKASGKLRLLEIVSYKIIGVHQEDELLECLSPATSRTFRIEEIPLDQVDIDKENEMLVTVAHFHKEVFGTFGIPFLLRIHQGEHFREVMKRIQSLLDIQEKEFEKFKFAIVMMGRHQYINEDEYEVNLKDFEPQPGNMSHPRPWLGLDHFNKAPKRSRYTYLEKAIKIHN
How it was run: as §1

USP8 = molecular target: T5, USP8 (UniProt P40818)
T5 sequence (whole entry): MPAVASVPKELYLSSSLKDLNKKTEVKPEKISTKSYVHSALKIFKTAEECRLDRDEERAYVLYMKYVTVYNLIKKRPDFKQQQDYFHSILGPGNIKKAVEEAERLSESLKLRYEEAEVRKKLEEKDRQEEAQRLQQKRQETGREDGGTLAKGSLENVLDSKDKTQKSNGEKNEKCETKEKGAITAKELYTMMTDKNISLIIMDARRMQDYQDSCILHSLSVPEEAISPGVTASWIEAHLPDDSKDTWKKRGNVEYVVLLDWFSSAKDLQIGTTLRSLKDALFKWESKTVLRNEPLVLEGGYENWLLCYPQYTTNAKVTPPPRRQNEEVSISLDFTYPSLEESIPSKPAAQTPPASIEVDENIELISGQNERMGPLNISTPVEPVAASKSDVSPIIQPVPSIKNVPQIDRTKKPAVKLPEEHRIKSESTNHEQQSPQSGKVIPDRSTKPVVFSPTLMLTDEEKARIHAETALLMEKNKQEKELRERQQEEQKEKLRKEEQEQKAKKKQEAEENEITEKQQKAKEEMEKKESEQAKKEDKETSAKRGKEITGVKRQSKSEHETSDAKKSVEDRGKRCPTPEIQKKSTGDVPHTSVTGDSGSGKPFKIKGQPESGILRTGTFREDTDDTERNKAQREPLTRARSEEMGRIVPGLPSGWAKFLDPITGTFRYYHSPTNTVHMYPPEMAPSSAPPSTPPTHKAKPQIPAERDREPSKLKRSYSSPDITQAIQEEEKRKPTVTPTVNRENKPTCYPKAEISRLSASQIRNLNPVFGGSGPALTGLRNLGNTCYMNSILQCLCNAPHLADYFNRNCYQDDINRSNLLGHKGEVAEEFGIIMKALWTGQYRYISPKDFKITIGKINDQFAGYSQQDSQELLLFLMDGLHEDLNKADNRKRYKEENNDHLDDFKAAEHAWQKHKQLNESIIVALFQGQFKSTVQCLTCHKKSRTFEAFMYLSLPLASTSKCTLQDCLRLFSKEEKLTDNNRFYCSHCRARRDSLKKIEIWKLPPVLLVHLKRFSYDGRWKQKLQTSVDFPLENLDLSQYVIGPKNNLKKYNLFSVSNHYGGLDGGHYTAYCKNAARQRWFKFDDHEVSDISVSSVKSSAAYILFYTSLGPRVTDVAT
How it was run: as §1

Measured: log2 ratio of Biotin-Ahx-Ub-VS probe labelling

O=C(CCl)N1CCC(c2nc3ccccc3o2)CC1
inactive: USP42 -0.0372 | USP46 -0.0557 | USP47 -0.397 | USP48 -0.598 | USP5 0.186 | USP54 0.726 | USP7 -0.746 | USP8 -0.0637
